This experiment deals with VDR:RXRa (NR concentration 270 nM, RXRa partner concentration 90 nM). In words: PBM binding z-score (relative to random genomic background probes); higher = stronger binding; sequences stand for … in GC…GCGATTGACAGCGTAGAATGAAGG
As to the method:
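Protein-binding microarray (Agilent 4x180K custom design, double-stranded 60-nt probes: 5' GC cap, 34-nt variable region, 24-nt constant primer region; full probe sequence given). Purified or IVT nuclear receptor:RXRα heterodimers (3:1 NR:RXRα, mostly 270:90 nM) or homodimers were incubated for 1 h in PBS with 2% milk and no ligand, then detected with Alexa488 antibodies. Fluorescence from o1-orientation probes (~5 replicates averaged) was converted to z-scores against 500 random hg19 background probes. Variable regions are seed direct-repeat (DR0–DR5) sites, all their single-nucleotide variants and half-site ablations.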
TAGCCTAGGTCATGCGGGCCAGTAAAGTGTCGGC came in with a PBM binding z-score of 2.75.
The sequence TCATATAGGTAATACATGTGAAAGTCGGCATCTA gave a PBM binding z-score of 1.07.
To CGTCCAAGGTCTTAGGAGGTCAGTGAAGACAGAT belongs 2.89.
To TGAATGAGGTTATAAGATCTGGGAACGTTGCAAA belongs 0.768.
To CGTCAAAGTTCAACTAAGGCAACGTAAAGCACGC belongs 4.19.
GCTATTAGTTGAAAGGGCAACCGAATGATTCTCG came in with a PBM binding z-score of 0.531.
TCGAGTAGGTTAGTCGGGGCATTCAACCAACATA had a PBM binding z-score of 2.31.
To CAAACTAGGTCAAGGACAGTGAATCTCCGCACGC belongs 1.56.
To CCTACTGGGCCATCAGGTCATTGGTATCAACGTT belongs 2.04; to CGAACGAGGGCATGACTTGATAGCAAATGCCGAT, 0.573; to CCTCGGAGTACAACAGGAGGTCAGAGCTGCCAGA, 2.09.
To CCGACTGGGGCAAAAGTTACCATACTCAGTACGA belongs -0.267.
Turning to TCACCAAGGTGAGCTGAGGTCGTTGATCCAACTC, the PBM binding z-score came to 3.97.
To CGTCAAAGTTCAACGTAACGTAACAGAAAGCAGC belongs 3.97; to GCTGCTAGGTCAACCGATGGTCAGCTAAAGCTCG, 1.54.
To TCTCGGAGGACACGAAGTTCAGAGCTTTCCAGAG belongs 2.63; to CCTAGTTGGTTAAGGTCACACACGCTATAGGTAC, 4.4.
To CCTACTGGGCCAAGGTCATTCATCAGTCAAAGCA belongs 3.55.
For the sequence CGAACGAGGGCATGTGTTGATAGCAAATGCCGAT, the PBM binding z-score stood at 0.931.
To TCTGCTAGGTCCACGATGGTCAGCTAATCTGCTA belongs -0.304.
To GCTTACGGGTCAAAGGTTATACCATGAATAGAAT belongs 5.75.
To TCTTGTAGTTCAAAGGTTAAGAAAGCCGAAGCCT belongs 3.68; to CGTCCAAGGTCAGAGGAGGTCAGTGAAGACAGAT, 5.98.
With CTACCAAGGTGACCAAGGTCGTTGATTACTATTC, the PBM binding z-score stood at 5.32.
To CCTGGTTGGTCAGGAGGTCACACACCGGATATGA belongs 3.73.
To ACTTACGGGTCAACGAGGTTATGGCACGCGTATA belongs 7.66; to TCGAGTAGGTTACCAATGGGGCATGCAGCTTTCT, -0.0716.
To CCTGCTAGGTCAATGGCCAGCTAAAGCAGCTCGC belongs 0.561; to AGAACGAGGGCAAAGAGTTGATAGCACGGGTGGC, 4.29.
CCTCGGAGGACAGAGGGTCAGAGCTGTCCGCTTT yielded a PBM binding z-score of 0.544.
Take TTACCAAGGTGAGCTGATGTCGTTGATCCAACTC: the PBM binding z-score was -0.0183.
To CGTTACGGGTCACGAGGTTATAGCACGACGAGCG belongs 5.35.
To TCTGTTAGGTCAGTTGGTCAGCTAACGAGCTGCC belongs 0.897.
To CAAACTAGGTCAAGGGTCAAAGTCGAGCCAACCA belongs 5.5; to TCATAAAGGTAAAAGGTGAAAGTCGGTGTGGTAA, 1.89.
The sequence CCTTACGGGTCACTCCAGGATATAGCATCGGAGT registered a PBM binding z-score of 2.88.
To CCTAGTTGGTCAAGGACACACACGCTATAGGTAC belongs 0.744; to CGTCCAAGGTCAGAAAGGTCAGTGAATGCCGAGT, 6.33; to AGTCAACGTTCATCTAGGTAACGTAAGATATGCT, -0.0927.
Turning to CCTCGGAGGACAACAGGAGGTCAGAGCCGCCAGA, the PBM binding z-score stood at 1.58.

Values taken from the supplement of paper PMC6555819.
